Data on eight molecules can be found in PubChem BioAssay (Tox21).

“And” between values parts separate entries of the source, which are not always exact repeats. Equal values may be shown once. Inconclusive results are not listed. The source made the active and inactive calls. Unless noted, calls come from the whole dose curve.

Assay [1] in a line: Nuclear factor erythroid 2-related factor 2/antioxidant responsive element (Nrf2/ARE) small molecule agonists: qHTS cell viability counter screen in human keratinocytes (AID 1919968; active = well fitted curve in the direction sought with a large enough effect in the repeat runs; an effect the other way counts as inactive or inconclusive; note: nearly all actives have a fitted effect of over 55% in size; note: potency is the fitted concentration of half-maximal effect). An outline of the steps: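 Seed 1,500 KeratinoSens cells per well, then incubate 5 h at 37 C/5% CO2. Add compounds in DMSO and incubate 23 h. Add CellTiter-Fluor, wait 1 h and read fluorescence.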
For orientation: qHTS replaces the single test concentration by a dilution series.

Assay [2] in a line: Nuclear factor erythroid 2-related factor 2/antioxidant responsive element (Nrf2/ARE) small molecule agonists: luciferase reporter gene qHTS assay in human keratinocytes (AID 1919969). Note: nearly all actives have a fitted effect of over 35% in size. Note: potency is the fitted concentration of half-maximal effect. For orientation: Reporter assays use an easily measured gene product as a stand-in for the process of interest.
In assay [3] the target is Gonadotropin-releasing hormone receptor (Homo sapiens) (UniProt P30968). Description: Human gonadotropin-releasing hormone receptor (GnRHR) small molecule agonists, calcium flux assay in GnRHR-HEK293 cells (AID 1920063). Note: nearly all actives have a fitted effect of over 35% in size. An outline of the steps:
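Cells: HEK293 stably expressing human GnRHR. Steps: overnight (18 h) culture, 1 h calcium dye loading at 37 C, compound addition, kinetic fluorescence read at 480/540 nm. Each compound tested at 15 concentrations in triplicate.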
On the technique in general: A change in cytosolic calcium serves as a functional read-out for many receptors and channels.

The target in assay [4] is KiSS-1 receptor (Homo sapiens) (UniProt Q969F8). The assay can be described thus: Human kisspeptin (KISS1R) small molecule agonists, calcium flux assay in KISS1R-HEK293 cells (AID 1920064; active = well fitted curve in the direction sought with a large enough effect in the repeat runs; an effect the other way counts as inactive or inconclusive). Put shortly:
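Cells plated and incubated 18 h; dye added, 1 h at 37 C; compounds in DMSO pinned in; signal read at 480/540 nm every second for 3 min. Each compound tested at 15 concentrations in triplicate.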

The nature of assay [5]: G protein-coupled receptor (GPCR) small molecule agonists, calcium flux assay: HEK293 wild type cell line counter screen (AID 1920065). Put shortly: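 Counter-screen of the Tox21 10K library for non-specific calcium release: dye-loaded cells received compounds in DMSO and were monitored by kinetic fluorescence (480/540 nm, 3 min). Fifteen concentrations, run in triplicate.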

Assay [6] in a line: p53 small molecule agonists, cell-based qHTS assay with human liver microsomes (AID 1963577).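 Note: p53 response element beta-lactamase reporter cells with liver microsomes plus NADPH.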 Put shortly: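 p53RE-bla cells; 5 h settle, 37 C/5% CO2; cpd + HLM 0.5 mg/mL + NADPH 0.5 mg/mL (final); 16 h 37 C; LiveBLAzer 2 h RT dark; fluorescence readout.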
A short description of assay [7]: p53 small molecule agonists, cell-based qHTS assay with rat liver microsomes (AID 1963578). Put shortly: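 Rat liver microsome activation: microsomes 0.5 mg/mL, NADPH 0.5 mg/mL final; p53RE-bla cells, 16 h 37 C; LiveBLAzer readout, 2 h RT dark.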
Assay [8] in a line: p53 small molecule agonists, cell-based qHTS assay with human liver microsomes: qHTS cell viability counter screen (AID 1963579). Note: nearly all actives have a fitted effect of over 45% in size. Note: potency is the fitted concentration of half-maximal effect. Put shortly: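 Luminescent CellTiter-Glo read-out, 30 min at room temperature, gauged cytotoxicity in p53RE-bla cells exposed 16 h at 37 C to DMSO-dissolved compounds with metabolic activation by human liver microsomes and NADPH, each 0.5 mg/mL final.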

Assay [9] is described as follows: p53 small molecule agonists, cell-based qHTS assay: qHTS cell viability counter screen (AID 1963581). Note: nearly all actives have a fitted effect of over 45% in size. An outline of the steps:
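Cells: HCT-116 with p53 response element-driven beta-lactamase. Treatment: 16 h, 37 C, compounds in DMSO. Read: CellTiter-Glo luminescence after 30 min RT.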

Assay [10] can be described thus: p53 small molecule agonists, cell-based qHTS assay (AID 1963582; active = well fitted activation curve with a large enough effect in the signal ratio in the repeat runs, not every such curve was filed as active; the % refers to the signal ratio; note: potency is the fitted concentration of half-maximal effect). Put shortly:
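Quantitative HTS in p53RE-bla cells: after a 5 h settling period, compounds delivered in DMSO were left on cells for 16 h at 37 C, and reporter induction was measured as fluorescence following 2 h substrate loading.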

Assay [11] concerns the target 5-hydroxytryptamine receptor 2A (Homo sapiens) (UniProt P28223). The assay can be described thus: 5-hydroxytryptamine receptor 2A (HTR2A) small molecule antagonists, cell-based qHTS assay (AID 1963586). Note: nearly all actives have a fitted effect of over 45% in size. Put shortly: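 Antagonist-mode intracellular calcium assay: DOI (4 nM) added after 5 min compound pre-incubation at room temperature to dye-loaded HTR2A-CHO cells. Fluorescence followed for 3 min, sampled every second.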

The target in assay [12] is Muscarinic acetylcholine receptor M1 (Homo sapiens) (UniProt P11229). The assay can be described thus: Cholinergic receptor muscarinic 1 (CHRM1) small molecule antagonists, cell-based qHTS assay (AID 1963588). Note: nearly all actives have a fitted effect of over 40% in size. An outline of the steps: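 CHRM1-CHO calcium-flux assay, antagonist mode. Cells were seeded 18 h, dye-loaded 1 h at 37 C and given compound for 5 min at RT, then acetylcholine was added at 50nM. FDSS fluorescence was read 3 min; 15 concentrations, three runs.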
Muscarinic acetylcholine receptor M1 (Homo sapiens), sequence (P11229 whole entry, looked up): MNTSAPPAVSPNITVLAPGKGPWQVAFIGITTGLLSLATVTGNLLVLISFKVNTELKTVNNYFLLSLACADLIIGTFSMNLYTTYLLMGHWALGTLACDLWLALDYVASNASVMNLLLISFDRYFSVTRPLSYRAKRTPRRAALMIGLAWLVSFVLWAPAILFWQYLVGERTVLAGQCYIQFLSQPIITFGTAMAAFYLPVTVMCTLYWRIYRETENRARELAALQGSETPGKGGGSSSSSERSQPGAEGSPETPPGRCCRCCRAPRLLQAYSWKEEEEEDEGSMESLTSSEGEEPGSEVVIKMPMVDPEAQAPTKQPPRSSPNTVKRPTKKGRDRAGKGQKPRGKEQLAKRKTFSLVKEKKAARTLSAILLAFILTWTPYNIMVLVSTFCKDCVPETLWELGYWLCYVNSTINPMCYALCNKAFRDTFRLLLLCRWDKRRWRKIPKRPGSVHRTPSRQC

Assay [13] has the same target. The assay can be described thus: Cholinergic receptor muscarinic 1 (CHRM1) small molecule agonists, cell-based qHTS assay (AID 1963589). Note: nearly all actives have a fitted effect of over 35% in size. Put shortly:
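Agonist-mode qHTS in CHO cells stably carrying human muscarinic M1. Intracellular calcium is tracked by fluorescence every second after compound transfer; each compound runs at 15 concentrations in three independent runs.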

A short description of assay [14]: cAMP Responsive Elements (CRE) small molecule agonists, cell-based qHTS assay (AID 1963590). An outline of the steps: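 Agonist mode qHTS in CRE-bla HEK 293T cells: compounds dosed from DMSO for 3 h at 37 C/5% CO2, followed by LiveBLAzer B/G FRET substrate for 2 h at room temperature.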
Assay [15] is described as follows: cAMP Responsive Elements (CRE) small molecule antagonists, cell-based qHTS assay (AID 1963591; active = well fitted inhibition curve with a large enough effect in the signal ratio in the repeat runs, not every such curve was filed as active; the % refers to the signal ratio). An outline of the steps: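 Antagonist mode: test compounds are co-incubated with the adenylyl cyclase activator NKH477 (0.25 uM final) on CRE-bla HEK293T cells for 3 h at 37 °C, followed by LiveBLAzer substrate loading.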
For assay [16], the target named is Beta-2 adrenergic receptor (Homo sapiens) (UniProt P07550). Description: Adrenergic beta2 receptor (ADRB2) small molecule antagonists, cell-based qHTS assay (AID 1963592). Note: series mostly up to about 92 µM; nearly all actives have a fitted effect of over 50% in size. An outline of the steps:
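Cells (CHO, stable ADRB2 overexpression) incubated 18-20hr at 37C; compounds added from DMSO; agonist mix (1nM isoproterenol, 100uM IBMX, 25uM Ro-20-1724) added; 0.5hr RT; d2-cAMP and anti-cAMP-cryptate added; 1hr RT; 665/615 nm read.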

Assay [17] has the same target. The assay can be described thus: Adrenergic beta2 receptor (ADRB2) small molecule agonists, cell-based qHTS assay (AID 1963593).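 Note: CHO cells stably overexpressing human ADRB2.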 Put shortly:
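CHO cells stably over-expressing ADRB2 were plated overnight at 37C, then dosed with compounds plus a stimulation mix containing 100uM IBMX and 25uM Ro-20-1724 for 0.5hr at room temperature. cAMP was measured by HTRF competition, 1hr.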

Assay [18] deals with D(2) dopamine receptor (Homo sapiens) (UniProt P14416). Description: Dopamine D2 receptor (DRD2) small molecule agonists, cell-based qHTS assay (AID 1963594). Note: nearly all actives have a fitted effect of over 35% in size. Put shortly: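 HEK293 cells stably expressing human DRD2, pre-treated with PDE inhibitor Ro20-1724 (0.1 mM final) and compound 10 min at room temperature, then stimulated with NKH477 (200nM […]) for 30 min. cAMP read by HTRF (665/620 nm).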
D(2) dopamine receptor (Homo sapiens), sequence (P14416 whole entry, looked up): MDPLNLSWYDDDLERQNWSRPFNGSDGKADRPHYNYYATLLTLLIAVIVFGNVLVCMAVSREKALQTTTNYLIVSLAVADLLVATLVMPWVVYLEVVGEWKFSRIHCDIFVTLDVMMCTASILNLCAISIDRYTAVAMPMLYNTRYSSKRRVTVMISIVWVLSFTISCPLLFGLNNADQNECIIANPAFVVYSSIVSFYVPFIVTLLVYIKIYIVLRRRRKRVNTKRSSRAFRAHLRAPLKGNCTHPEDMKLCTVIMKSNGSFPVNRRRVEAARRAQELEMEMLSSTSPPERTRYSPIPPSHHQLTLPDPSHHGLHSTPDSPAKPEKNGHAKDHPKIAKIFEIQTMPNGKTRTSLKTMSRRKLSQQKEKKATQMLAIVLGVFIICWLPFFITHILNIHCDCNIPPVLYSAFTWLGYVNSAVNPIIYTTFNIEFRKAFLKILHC

For assay [19] the target is unchanged. Description: Dopamine D2 receptor (DRD2) small molecule antagonists, cell-based qHTS assay (AID 1963595; active = well fitted inhibition curve with a large enough effect in the signal ratio in the repeat runs, with a control signal flat; the % refers to the signal ratio). An outline of the steps: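 Cells were plated and grown for 24 h at 37 °C. Ro20-1724 (0.1 mM final) went in first, then compound for 10 min. NKH477 (200 nM) with quinpirole (12 nM) followed for 30 min at RT, then HTRF detection reagents for 1 h.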
For assay [20], the target named is 5-hydroxytryptamine receptor 2A (Homo sapiens) (UniProt P28223). Description: 5-hydroxytryptamine receptor 2A (HTR2A) small molecule agonists, cell-based qHTS assay (AID 1963587). Note: nearly all actives have a fitted effect of over 30% in size. An outline of the steps:
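CHO cells stably expressing human HTR2A, plated 18 h, loaded with calcium dye 1 h at 37 C. Agonist mode: compounds added and intracellular calcium fluorescence recorded kinetically for 2 min at 1 sec intervals.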

Gonadotropin-releasing hormone receptor (Homo sapiens), sequence (P30968 whole entry, looked up): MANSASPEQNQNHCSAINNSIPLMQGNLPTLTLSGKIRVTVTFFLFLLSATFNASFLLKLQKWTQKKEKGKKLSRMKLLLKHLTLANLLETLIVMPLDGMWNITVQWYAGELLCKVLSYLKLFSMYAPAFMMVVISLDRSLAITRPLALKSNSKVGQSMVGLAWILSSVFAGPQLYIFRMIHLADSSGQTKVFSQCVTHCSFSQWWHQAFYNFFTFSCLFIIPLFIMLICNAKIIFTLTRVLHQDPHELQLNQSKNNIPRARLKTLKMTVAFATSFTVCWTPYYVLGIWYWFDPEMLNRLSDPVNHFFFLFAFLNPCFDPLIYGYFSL
KiSS-1 receptor (Homo sapiens), sequence (Q969F8 whole entry, looked up): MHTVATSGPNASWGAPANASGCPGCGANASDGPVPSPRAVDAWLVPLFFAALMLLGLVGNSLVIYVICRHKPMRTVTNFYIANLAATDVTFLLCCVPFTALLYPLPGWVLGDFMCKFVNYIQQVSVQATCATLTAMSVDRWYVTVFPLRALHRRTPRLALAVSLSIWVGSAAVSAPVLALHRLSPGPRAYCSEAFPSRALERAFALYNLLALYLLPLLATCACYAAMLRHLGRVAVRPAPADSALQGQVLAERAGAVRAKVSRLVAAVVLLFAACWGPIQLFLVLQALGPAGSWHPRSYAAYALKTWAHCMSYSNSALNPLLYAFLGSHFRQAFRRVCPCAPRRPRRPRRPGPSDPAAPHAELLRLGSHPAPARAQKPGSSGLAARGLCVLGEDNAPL
5-hydroxytryptamine receptor 2A (Homo sapiens), sequence (P28223 whole entry, looked up): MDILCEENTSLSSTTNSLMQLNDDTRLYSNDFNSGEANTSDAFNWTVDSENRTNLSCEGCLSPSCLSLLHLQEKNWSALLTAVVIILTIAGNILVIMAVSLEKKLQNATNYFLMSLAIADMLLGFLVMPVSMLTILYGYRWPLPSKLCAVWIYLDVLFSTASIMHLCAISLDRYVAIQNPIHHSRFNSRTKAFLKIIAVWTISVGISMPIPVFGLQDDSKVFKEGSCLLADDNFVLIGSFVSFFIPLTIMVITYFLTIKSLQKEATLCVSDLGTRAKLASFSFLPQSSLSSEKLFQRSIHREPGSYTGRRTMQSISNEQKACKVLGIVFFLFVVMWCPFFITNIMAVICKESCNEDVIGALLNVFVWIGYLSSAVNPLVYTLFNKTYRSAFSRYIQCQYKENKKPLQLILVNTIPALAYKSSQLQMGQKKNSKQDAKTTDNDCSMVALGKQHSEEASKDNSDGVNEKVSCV
Beta-2 adrenergic receptor (Homo sapiens), sequence (P07550 whole entry, looked up): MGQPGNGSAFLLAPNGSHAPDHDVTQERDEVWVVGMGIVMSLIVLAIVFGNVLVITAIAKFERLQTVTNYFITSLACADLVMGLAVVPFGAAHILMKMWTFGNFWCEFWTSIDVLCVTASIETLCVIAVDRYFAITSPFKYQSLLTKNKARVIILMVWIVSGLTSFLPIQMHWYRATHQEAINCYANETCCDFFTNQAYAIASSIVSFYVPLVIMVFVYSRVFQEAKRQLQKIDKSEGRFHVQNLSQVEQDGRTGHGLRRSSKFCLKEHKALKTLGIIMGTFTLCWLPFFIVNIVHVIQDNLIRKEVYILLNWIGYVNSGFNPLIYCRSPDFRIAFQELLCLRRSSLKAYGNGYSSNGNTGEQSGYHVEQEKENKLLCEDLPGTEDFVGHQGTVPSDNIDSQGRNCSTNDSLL

With `O=[N+]([O-])c1ccc(F)cc1F`, the Potency entry in assay [1], in [2], in assay [3], in assay [4], in assay [5] and in assay [6] was “inactive” throughout. The Potency entry in assay [7], in assay [8], in [9], in assay [10], in assay [11] and in assay [12] was “inactive” each time. Moreover, the Potency entry in [13], in assay [14], in [15], in assay [16], in assay [17] and in assay [18] was “inactive” in each case. For the same molecule, in [19], the Potency result is “inactive”.

Regarding `CC(=O)CC(C)=O`, the Potency result in assay [1], in assay [2], in assay [3], in assay [4], in assay [5] and in assay [6] was “inactive” each time. For the same molecule, the Potency entry in assay [7], in assay [8], in [9], in assay [10], in [11] and in assay [20] was “inactive” each time. Moreover, the Potency result in assay [12], in assay [13], in assay [14], in [15], in assay [16] and in assay [17] was “inactive” in each case. Besides, the Potency result in [18] and in assay [19] was “inactive” in each case.

Turning to `O=C1CCCCCCCCCCCCCCCO1`, the Potency result in assay [1], in [2], in assay [3], in assay [4], in assay [5] and in assay [6] was “inactive” in each case. The Potency result in assay [7], in [8], in [9], in assay [10], in assay [11] and in [20] was “inactive” in each case. The Potency entry in assay [12], in assay [13], in assay [14], in [15], in assay [16] and in assay [18] was “inactive” throughout.

Regarding `CCOCCOC(=O)/C=C/c1ccc(OC)cc1`, the Potency result in assay [1], in assay [2], in assay [3], in assay [4], in [5] and in [6] was “inactive” each time. For the same molecule, the Potency entry in assay [7], in assay [8], in assay [9], in assay [10], in assay [11] and in assay [20] was “inactive” in each case. For the same molecule, the Potency entry in assay [12], in [13], in [14], in assay [15], in [16] and in assay [17] was “inactive” throughout. Moreover, the Potency entry in assay [19] is “inactive”.

`O=C(O)c1cccnc1C(=O)O`: the Potency entry in [1], in assay [2], in assay [3], in [4], in [5] and in assay [6] was “inactive” each time. Further, the Potency entry in assay [7], in [8], in [9], in [10], in assay [11] and in assay [20] was “inactive” throughout. The Potency entry in assay [12], in [13], in assay [14], in assay [15], in assay [16] and in assay [17] was “inactive” throughout. For the same molecule, the Potency result in [18] and in assay [19] was “inactive” in each case.

As for `COc1cc(C(=S)N2CCOCC2)cc(OC)c1OC`, the Potency entry in [1], in assay [2], in [3], in assay [4], in assay [5] and in assay [6] was “inactive” throughout. For the same molecule, the Potency result in assay [7], in assay [8], in assay [9], in assay [10], in assay [11] and in assay [20] was “inactive” in each case. Moreover, the Potency entry in assay [12], in [13], in [14], in assay [15], in assay [16] and in assay [18] was “inactive” in each case.

For `CC1=CC(C)C(C=O)CC1` (stereo not given), the Potency result in assay [1], in assay [2], in assay [3], in [4], in [5] and in assay [6] was “inactive” each time. Moreover, the Potency result in [7], in assay [8], in assay [9], in [10], in assay [11] and in [20] was “inactive” each time. Also, the Potency result in assay [12], in assay [13], in assay [14], in assay [15], in assay [16] and in assay [17] was “inactive” each time. The Potency result in [18] and in assay [19] was “inactive” throughout.

In the case of `CN(C)c1ccc2nc3ccc(=[N+](C)C)cc-3sc2c1`, the Potency in [1] was 54.5 µM (active); in [2], 10.4 µM (active) and 15.4 µM (active) and 13.3 µM (active); in [8], 8.14 µM (active); in [10], 28.9 µM (active). For the same molecule, the Potency result in assay [3], in [4], in assay [5], in assay [6], in assay [7] and in assay [9] was “inactive” in each case. Also, the Potency result in assay [11], in [20], in assay [12], in assay [13], in assay [14] and in assay [15] was “inactive” in each case.
